{"source": "PubChem BioAssay (NCI)", "note": "About 83,000 compounds went through this panel and 20% of them were active in at least one assay; those are over-represented in the sample as a whole.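 Results are percent growth after 48 hours of single-concentration exposure. 100 means growth as in untreated cells, lower positive values show inhibition; negative values down to -100 show cell death.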 Calls of active or inactive are those of the source.", "data": [{"system": "PC-3 prostate", "test": "NCI-60 one-dose screen, 48 h (100 = growth as untreated, 0 = no growth, -100 = all killed)", "conditions": "10 µM unless noted", "procedure": "Growth inhibition of the PC-3 human tumor cell line is measured as a screen for anti-cancer activity. Cells are grown in 96 well plates and exposed to the test compound for 48 hours. Compounds are tested at a single concentration, which is 10^-5 M for most compounds. The reported endpoint is percent growth (GI% or GIPRCNT), where numbers from 0 - 100% represent growth inhibition, and numbers from -100% - 0 represent cell death. For example, a value of 40 represents 60% growth inhibition. A value of 0 means no net growth occurred over the course of the experiment. A value of -40 indicates 40% of cells at the beginning of the experiment died by the end of the experiment. A value of -100 means all cells are dead at the end of the experiment.\nNCI-60 Human Tumor Cell Lines Screen was performed using the standard one-dose NCI protocol, which is described in more detail at https://dtp.cancer.gov/discovery_development/nci-60/default.htm.\nCompounds with GIPRCNT values below 10 were considered active. Activity score was based on GIPRCNT using the following formula: […]\nScore is 0 for GIPRCNT values of 100 or above, 50 for GIPRCNT values of 0, and 100 for GIPRCNT values of -100.", "values": [{"compound": "Cc1cccc(Oc2ccc(Nc3ncnc4ccc(NC(=O)CNCCO)cc34)cc2Cl)c1", "growth": "61.4% (inactive)"}, {"compound": "Cc1[nH]n(-c2cccc(Cl)c2)c(=O)c1/C=C1\\C=Nc2ccc(Br)cc21", "growth": "31.2% (inactive)"}, {"compound": "C(=C\\c1n(Cc2ccc3ccccc3c2)c(-c2ccccc2)c(-c2ccccc2)[n+]1Cc1ccc2ccccc2c1)/c1ccccc1", "growth": "-81.2% (active)"}, {"compound": "O=C(O)CCCCCCCCCCCCCCC(=O)O", "growth": "92.6% (inactive)"}, {"compound": "O=C(c1ccccc1)N1N=C(c2ccc(-n3ccc(C(F)(F)F)n3)cc2)CC1c1ccc[nH]1", "note": "(stereo not given)", "growth": "83.3% (inactive)"}, {"compound": "C[C@]12C[C@H]1CC[C@]1(C)[C@@H]2CC[C@@]23C[C@H](CC[C@H]21)[C@@](O)(CO)C3", "growth": "88.9% (inactive)"}, {"compound": "CN1CCN(CCCOc2ccc3ncnc(Nc4ccc(Oc5cccc(C(F)(F)F)c5)c(Cl)c4)c3c2)CC1", "growth": "7.28% (active)"}, {"compound": "OC(c1ccccc1)c1ccccn1", "note": "(stereo not given)", "growth": "89.9% (inactive)"}, {"compound": "O=C(O)/C=C\\C(=O)N1C/C(=C\\c2ccccc2Cl)C(=O)/C(=C/c2ccccc2Cl)C1", "growth": "16.7% (inactive)"}, {"compound": "O=[N+]([O-])c1cccc(-c2nc(-c3ccc(Cl)cc3Cl)cn2-c2ccccc2)c1", "growth": "-47.7% (active)"}, {"compound": "C=CCn1c(SCC(=O)Nc2ccc(C(=O)/C=C/c3cc(OC)c(OC)c(OC)c3)cc2)nnc1-c1cc(OC)c(OC)c(OC)c1", "growth": "49.9% (inactive)"}, {"compound": "ClCC1(Cn2cnc3c(Cl)nc(Cl)nc32)COC1", "growth": "66.3% (inactive)"}, {"compound": "COc1ccc(OC)c(/C=C/[C@H]2O[C@@H](C)[C@H](O)[C@@H]2O)c1", "growth": "106% (inactive)"}, {"compound": "CC1(C)NCCC[C@]2(C)[C@H]3CC=C4[C@@H]5C[C@@](C)(CO)CC[C@]5(C)CC[C@@]4(C)[C@]3(C)CC[C@@H]12", "growth": "35.1% (inactive)"}, {"compound": "O=C(Nc1ccc(Nc2ncccn2)cc1)NC1C=c2ccccc2=CC1", "note": "(stereo not given)", "growth": "108% (inactive)"}, {"compound": "Nc1ncc(C#Cc2cncc(NC(=O)c3cccc(C(F)(F)F)c3)c2)c2cccnc12", "growth": "49.9% (inactive)"}, {"compound": "COc1ccc(-c2nc(SC)nc(N3CCOCC3)c2C#N)cc1", "growth": "81.1% (inactive)"}, {"compound": "CCOC(=O)c1c(O)cc(-c2ccccc2)cc1-c1sc(N(C)Cc2ccccc2)nc1Cl", "growth": "97% (inactive)"}, {"compound": "CCC(C)C(N)C(=O)NNc1n[nH]c(=S)n1N", "note": "(stereo not given)", "growth": "100% (inactive)"}, {"compound": "COc1ccccc1Nc1cc(O)c2c(=O)cc(-c3ccccc3)oc2c1", "growth": "54.5% (inactive)"}, {"compound": "O=C(O)C(/C=C/c1ccco1)=N\\Nc1nc(-c2ccc(Cl)cc2)cs1", "growth": "54.3% (inactive)"}, {"compound": "CC(=O)N1c2ccccc2NC2=C(C(=O)N(Cc3ccccc3)C2(C)C)C1c1ccco1", "note": "(stereo not given)", "growth": "29.7% (inactive)"}, {"compound": "CN1CCN(c2ccc(NC3=C(Cl)C(=O)c4ncccc4C3=O)cc2C#N)CC1", "growth": "60.6% (inactive)"}, {"compound": "Cc1c([N+](=O)[O-])cc(C(C)(C)C)cc1[N+](=O)[O-]", "growth": "95.3% (inactive)"}, {"compound": "O=C(Cc1ccc(/C=C/C(=O)c2ncc[nH]2)cc1)Nc1ccc(C(F)(F)F)cc1", "growth": "36.6% (inactive)"}, {"compound": "NC(=O)C1(N2CCCCC2)CCN(CCCC(=O)c2ccc(F)cc2)CC1", "growth": "30.2% (inactive)"}, {"compound": "COc1cc2nc(-c3ccc(C(F)(F)F)cc3)cc(OCCN3CCC(O)CC3)c2cc1OC", "growth": "71.8% (inactive)"}, {"compound": "COc1ccc(C(O)c2cc3c(N)c(C(=O)Nc4cccc(Br)c4C)sc3nc2C)cc1", "note": "(stereo not given)", "growth": "26.9% (inactive)"}, {"compound": "COc1cccc(C(Cc2ccccc2)Nc2ccccc2)c1OC", "note": "(stereo not given)", "growth": "83.2% (inactive)"}, {"compound": "CCOC(=O)Oc1c(OC)cc(C(=O)O[C@@H]2C[C@@H]3CN4CCc5c([nH]c6cc(OC)ccc56)[C@H]4C[C@@H]3[C@H](C(=O)OC)[C@H]2OC)cc1OC", "growth": "35% (inactive)"}, {"compound": "Fc1ccc(-n2cc(COc3ncnc4sc5c(c34)CCCC5)nn2)cc1Cl", "growth": "89.5% (inactive)"}, {"compound": "CCCOc1nc(SCCC)nc2c1cnn2-c1ccccc1", "growth": "102% (inactive)"}, {"compound": "COc1cc(/C=N/NC(=O)c2ccccc2Nc2cccc(C(F)(F)F)c2)ccc1O", "growth": "80.9% (inactive)"}, {"compound": "O=C(NCCc1ccccn1)OCc1nc2nc(Cl)nc(N3CCOCC3)c2[nH]1", "growth": "22.7% (inactive)"}, {"compound": "CSc1nc(O)c(-c2ccccc2)c(=O)[nH]1", "growth": "96.9% (inactive)"}, {"compound": "[2H]C1([2H])NC([2H])([2H])C([2H])([2H])N(c2ccc(Nc3ncc4cc(C(=O)N(C)C)n(C5CCCC5)c4n3)nc2)C1([2H])[2H]", "growth": "62.3% (inactive)"}, {"compound": "O=C(Nc1ccccc1)Oc1ccccc1-c1ccccc1", "growth": "80.4% (inactive)"}, {"compound": "CS(=O)(=O)c1ccc(-c2cc(-c3nnc(SCC(=O)Nc4ccc(C(=O)/C=C/c5ccc(Cl)cc5)cc4)n3-c3ccccc3)c3ccccc3n2)cc1", "growth": "89.1% (inactive)"}, {"compound": "CC(=O)c1c[nH]c2ccc(-c3ccnc(Nc4ccc(NC(=O)C5CCCC5)c(CN5CCOCC5)c4)n3)cc12", "growth": "2.51% (active)"}, {"compound": "Cc1[nH]c(C(=O)Nc2ccccc2OCc2cccc(C(=O)NCCN)c2)c(Cl)c1Cl", "growth": "79.7% (inactive)"}]}]}
